# Records with an inconclusive call do not appear. Active and inactive are the calls of the source. Rule for the calls, unless noted: active = hit-call score of the fitted dose curve at least 0.9, where 1 is the maximum; inconclusive = response in the unintended direction; inactive = score below 0.9. Where a SMILES comes first, the peptide text is derived from it. [ ]: non-standard residue; d: D form. The star is where a group is joined. Sta = CC(C)C[C@H](N)[C@@H](O)CC(=O)O; Isovaleryl = CC(C)CC(=O)*
# Key:
# [1] = biological target: Cellular tumor antigen p53 (Homo sapiens) (UniProt P04637); test: TOX21_p53_BLA_p2_ratio: Tox21 HCT-116 p53 Agonism Beta-lactamase Assay, Ratio, Phase 2 (AID 2283592)
# Cellular tumor antigen p53 (Homo sapiens), sequence (P04637 whole entry, looked up): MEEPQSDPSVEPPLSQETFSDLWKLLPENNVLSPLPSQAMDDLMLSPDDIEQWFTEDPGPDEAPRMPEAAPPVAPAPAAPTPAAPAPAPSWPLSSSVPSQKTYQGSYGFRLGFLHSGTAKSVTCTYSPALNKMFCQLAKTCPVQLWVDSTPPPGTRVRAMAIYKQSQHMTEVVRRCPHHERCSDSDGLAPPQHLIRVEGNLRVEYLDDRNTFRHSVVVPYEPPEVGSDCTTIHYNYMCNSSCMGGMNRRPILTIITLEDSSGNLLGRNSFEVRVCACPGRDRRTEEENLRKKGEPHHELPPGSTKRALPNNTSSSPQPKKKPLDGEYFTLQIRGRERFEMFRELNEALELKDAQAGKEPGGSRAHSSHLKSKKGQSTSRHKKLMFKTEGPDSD
# Method in brief: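 First, HCT116 reporter cells settle for 5 h at 37C. Next, DMSO compound solutions are pinned in (217-fold dilution) and left 16 h. Finally, CCF4-AM substrate is loaded 2 h at room temperature and the 460/530 nm ratio read.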
# [2] = biological target: Cellular tumor antigen p53 (Homo sapiens) (UniProt P04637); test: TOX21_p53_BLA_p5_ratio: Tox21 HCT-116 p53 Agonism Beta-lactamase Assay, Ratio, Phase 5 (AID 2283599)
# Method in brief: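 Beta-lactamase reporter ratio (blue 460 nm over green 530 nm, 405 nm excitation) after 2 h CCF4-AM loading, in HCT-116 cells exposed 16 h at 37 C to compounds pinned at 217-fold dilution. Increases relative to DMSO baseline scored.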
# [3] = biological target: Cellular tumor antigen p53 (Homo sapiens) (UniProt P04637); test: TOX21_p53_BLA_p4_ratio: Tox21 HCT-116 p53 Agonism Beta-lactamase Assay, Ratio, Phase 4 (AID 2283601)
# Method in brief: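 Signal is the blue/green (460nm/530nm) ratio of cleaved versus uncleaved CCF4-AM substrate, read after 2 h substrate loading. Cells were HCT116 carrying the p53-responsive beta-lactamase reporter, dosed 16 h at 37C, 5% CO2; CellTiter-Glo measured in parallel.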
# [4] = TOX21_p53_BLA_p5_viability: Viability Assessment in the Tox21 HCT-116 p53 Agonism Beta-lactamase Assay, Phase 5 (AID 2283600)
# Method in brief: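 Decreased CellTiter-Glo luminescence denotes lost viability. Exposure: 16 h at 37C, 5% CO2, with compounds from DMSO stocks diluted 217-fold in wells of 4000 cells.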
# [5] = CCTE_Harrill_HTTr_Viability_MCF7: CCTE's 6-hour Cell Viability Assessment for the High-Throughput Transcriptomics (HTTr) Platform, in MCF-7 cells cultured in DMEM + 10% fetal bovine serum, Harrill Lab (AID 2284010; active = hit-call score of the fitted dose curve at least 0.9, where 1 is the maximum; inactive = score below 0.9)
# Method in brief: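 Read-out is propidium iodide gain of signal by high-content imaging, reflecting membrane integrity loss. Measurements are taken 6 h after dosing, eight concentrations per chemical, with DMSO serving as baseline for bidirectional curve fitting.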
# [6] = CCTE_Harrill_HTTr_Apoptosis_MCF7: CCTE's 6-hour Apoptosis Assessment for the High-Throughput Transcriptomics (HTTr) Platform, in MCF-7 cells cultured in DMEM + 10% fetal bovine serum, Harrill Lab (AID 2284011; active = hit-call score of the fitted dose curve at least 0.9, where 1 is the maximum; inactive = score below 0.9)
# Method in brief: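 MCF-7 cells in DMEM + 10% FBS exposed 6 h to chemicals over an eight-point dilution series. Caspase-3/7 activation imaged by high-content CellEvent Green staining; fitted bidirectionally versus DMSO.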
# [7] = CCTE_Harrill_HTTr_CellCount_MCF7: CCTE's Cell Proliferation Assessment for the High-Throughput Transcriptomics (HTTr) Platform, Harrill Lab (AID 2284012);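 note: cells exposed to compound for six hours; intended direction is loss of nuclei count meaning fewer cells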
# Method in brief: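 Cell count served as viability reporter: loss of Hoechst-stained nuclei, counted by high content imaging, marks decreased growth or survival. Exposure was 6 h in MCF-7 cells across eight concentrations, with DMSO as baseline.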
# [8] = TOX21_p53_BLA_p3_viability: Viability Assessment in the Tox21 HCT-116 p53 Agonism Beta-lactamase Assay, Phase 3 (AID 2283593);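 note: cells exposed to compound for 16 h before reading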
# Method in brief: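 Cellular ATP was quantified by CellTiter-Glo luminescence, read after 30 min at room temperature. Beforehand, HCT116 cells (4000/well) received compound 5 h post-seeding, 217-fold diluted from DMSO, then incubated 16 h at 37C.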
# [9] = biological target: Cellular tumor antigen p53 (Homo sapiens) (UniProt P04637); test: TOX21_p53_BLA_p3_ratio: Tox21 HCT-116 p53 Agonism Beta-lactamase Assay, Ratio, Phase 3 (AID 2283596)
# Method in brief: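 Cells were seeded at 4000/well, rested 5 h at 37C, then dosed with DMSO compound solutions (217-fold dilution) for 16 h. CCF4-AM substrate was loaded for 2 h at room temperature, and the 460/530 nm emission ratio was fitted for gain of signal versus DMSO.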
# [10] = TOX21_p53_BLA_p4_viability: Viability Assessment in the Tox21 HCT-116 p53 Agonism Beta-lactamase Assay, Phase 4 (AID 2283597);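 note: hits lower the luminescence signal meaning cytotoxicity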
# Method in brief: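 4000 HCT116 cells per well; 5 h attachment; compounds from DMSO, 217-fold dilution; 16 h at 37C. Then CCF4-AM, 2 h RT, followed by CellTiter-Glo, 30 min RT, luminescence. Decrease = cytotoxicity.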
# PGR (gene 5241) [11] = biological target: PGR (gene 5241) (UniProt P06401); test: TOX21_PR_BLA_Followup_Agonist_ratio: Tox21 HEK293 Progesterone Receptor (PR) Agonism Beta-lactamase Follow-Up Assay, Ratio (AID 2283933)
# PGR (gene 5241), sequence (P06401 whole entry, looked up): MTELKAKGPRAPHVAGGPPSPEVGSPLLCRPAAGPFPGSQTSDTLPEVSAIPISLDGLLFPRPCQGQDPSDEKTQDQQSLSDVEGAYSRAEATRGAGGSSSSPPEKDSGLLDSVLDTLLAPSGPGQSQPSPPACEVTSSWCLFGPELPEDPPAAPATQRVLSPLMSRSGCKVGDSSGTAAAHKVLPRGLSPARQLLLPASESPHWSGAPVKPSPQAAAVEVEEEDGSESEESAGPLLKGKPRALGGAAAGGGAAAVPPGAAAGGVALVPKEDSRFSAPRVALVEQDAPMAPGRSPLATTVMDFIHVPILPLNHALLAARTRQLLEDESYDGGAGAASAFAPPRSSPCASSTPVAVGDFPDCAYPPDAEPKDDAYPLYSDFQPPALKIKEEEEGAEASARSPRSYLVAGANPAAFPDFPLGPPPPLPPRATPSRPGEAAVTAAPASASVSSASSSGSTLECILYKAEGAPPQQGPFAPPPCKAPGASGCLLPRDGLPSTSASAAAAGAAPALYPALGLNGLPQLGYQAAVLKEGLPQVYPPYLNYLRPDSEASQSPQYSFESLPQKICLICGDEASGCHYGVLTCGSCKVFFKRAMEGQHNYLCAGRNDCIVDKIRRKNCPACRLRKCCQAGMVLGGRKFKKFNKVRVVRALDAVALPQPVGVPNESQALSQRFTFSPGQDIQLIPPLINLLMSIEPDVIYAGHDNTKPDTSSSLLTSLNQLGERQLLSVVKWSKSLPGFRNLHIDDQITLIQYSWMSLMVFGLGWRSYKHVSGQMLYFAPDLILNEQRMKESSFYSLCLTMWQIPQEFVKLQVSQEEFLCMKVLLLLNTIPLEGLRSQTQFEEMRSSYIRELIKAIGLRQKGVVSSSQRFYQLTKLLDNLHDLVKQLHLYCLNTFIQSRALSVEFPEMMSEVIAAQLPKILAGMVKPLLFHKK
# Method in brief: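 Cells were seeded and held 6 hr before compound addition, exposed for 16 hr at 37C, then given FRET substrate for 2 hr at room temperature. Agonism was scored from the blue/green substrate cleavage ratio against DMSO controls.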
# PGR (gene 5241) [12] = biological target: PGR (gene 5241) (UniProt P06401); test: TOX21_PR_BLA_Followup_Antagonist_ratio: Tox21 HEK293 Progesterone Receptor (PR) Antagonism Beta-lactamase Follow-Up Assay, Ratio (AID 2283934);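 note: PR-UAS-bla HEK293T cells stimulated with 1 nM R5020 agonist for 16 hr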
# Method in brief: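 Cells are plated, rested 6 hr, then dosed with test compound in DMSO and challenged with 1 nM promegestone. After 16 hr incubation, substrate loading for 2 h at room temperature precedes fluorescence reading; viability is measured in the same wells.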
# [13] = TOX21_PR_BLA_Followup_Agonist_viability: Viability Assessment in the Tox21 HEK293 Progesterone Receptor (PR) Agonism Beta-lactamase Follow-Up Assay (AID 2283935);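 note: signal loss means lower viability so actives are cytotoxic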
# Method in brief: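 Cells were plated in medium with 2% charcoal-stripped FBS and rested 6 hr. Compounds in DMSO were then added for 16 hr at 37C, followed by the FRET substrate step and CellTiter-Glo luminescence after 30 min.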
# PGR (gene 5241) [14] = biological target: PGR (gene 5241) (UniProt P06401); test: TOX21_PR_LUC_Followup_Agonist: Tox21 HEK293 Progesterone Receptor (PR) Agonism Luciferase Follow-Up Assay (AID 2283937; active = hit-call score of the fitted dose curve at least 0.9, where 1 is the maximum; inactive = score below 0.9)
# Method in brief: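 Seed HEK293-PR-A-luc cells, wait 5 h, add compounds in DMSO, incubate 16 h at 37C, add ONE-Glo, read luminescence after 30 min. Activity is increase over DMSO controls; run with a viability counter-screen.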
# PGR (gene 5241) [15] = biological target: PGR (gene 5241) (UniProt P06401); test: TOX21_PR_LUC_Followup_Antagonist: Tox21 HEK293 Progesterone Receptor (PR) Antagonism Luciferase Follow-Up Assay (AID 2283938);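 note: curve fitted upward as signal gain over DMSO baseline despite antagonist label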
# Method in brief: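 HEK293-PR-A-luc cells, 3,000/well, preincubated 5 h at 37C before compound addition in DMSO; 16 h compound exposure at 37C. ONE-Glo luciferase luminescence read after 30 min at room temperature, fitted relative to DMSO baseline.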
# [16] = TOX21_PR_LUC_Followup_Agonist_viability: Viability Assessment in the Tox21 HEK293 Progesterone Receptor (PR) Agonism Luciferase Follow-Up Assay (AID 2283941);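 note: loss of signal means cytotoxicity so actives lower viability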
# Method in brief: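 Multiplexed viability endpoint of the PR agonist luciferase follow-up: HEK293-PR-A-luc cells treated 16 h at 37C, with viability scored as decrease in CellTiter-Glo ATP signal.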
structure (smiles),measurement,setting,value
Cc1ccco1,outcome,[1],inactive
same,outcome,[2],inactive
same,outcome,[3],inactive
Cc1cccc(C(=O)O)c1[N+](=O)[O-],outcome,[1],inactive
same,outcome,[2],inactive
same,outcome,[3],inactive
CC(CN1c2ccccc2Sc2cccnc21)N(C)C (centres undefined),outcome,[1],inactive
same,outcome,[2],inactive
same,outcome,[3],inactive
CC(C)S,outcome,[1],inactive
same,outcome,[2],inactive
same,outcome,[4],inactive
same,outcome,[3],inactive
CC1COc2c(N3CCN(C)CC3)c(F)cc3c(=O)c(C(=O)O)cn1c23 (centres undefined),outcome,[1],inactive
same,outcome,[2],inactive
same,outcome,[3],inactive
Cc1nc2ccc(Cl)cc2[nH]1,outcome,[1],inactive
same,outcome,[2],inactive
same,outcome,[3],inactive
C=CCCCCCCCC,outcome,[1],inactive
same,outcome,[4],inactive
same,outcome,[3],inactive
CO[C@@]1(NC(=O)C(C(=O)O)c2ccc(O)cc2)C(=O)N2C(C(=O)O)=C(CSc3nnnn3C)CO[C@@H]21 (some centres undefined),outcome,[1],inactive
same,outcome,[2],inactive
same,outcome,[4],inactive
same,outcome,[3],inactive
[K+],outcome,[1],inactive
same,outcome,[2],inactive
same,outcome,[3],inactive
same,outcome,[5],inactive
same,outcome,[6],inactive
same,outcome,[7],inactive
C=C(C)C(=O)NCCC[N+](C)(C)C,outcome,[1],inactive
same,outcome,[2],inactive
same,outcome,[4],inactive
same,outcome,[3],inactive
NC(=O)Cc1cccc2ccccc12,outcome,[1],inactive
same,outcome,[2],inactive
same,outcome,[3],inactive
CN(C)C=Nc1c(I)cc(I)c(CCC(=O)O)c1I,outcome,[1],inactive
same,outcome,[4],inactive
O=C(NCCc1c[nH]c2ccccc12)c1cccnc1,outcome,[1],inactive
same,outcome,[2],inactive
same,outcome,[4],inactive
same,outcome,[3],inactive
COc1ccc2cc([C@H](C)CO)ccc2c1,outcome,[1],inactive
same,outcome,[2],inactive
same,outcome,[4],inactive
same,outcome,[3],inactive
O=C(/C=C/c1ccc(O)c(O)c1)O[C@@H](C(=O)O)[C@@H](OC(=O)/C=C/c1ccc(O)c(O)c1)C(=O)O,outcome,[8],inactive
same,outcome,[9],inactive
same,outcome,[10],inactive
same,outcome,[2],inactive
same,outcome,[4],inactive
same,outcome,[3],inactive
Cc1ccc(Cl)cc1Cl,outcome,[8],inactive
same,outcome,[9],inactive
COC(=O)NN,outcome,[8],inactive
same,outcome,[9],inactive
same,outcome,[10],inactive
same,outcome,[2],inactive
CC(C)(C)CC(C)(C)c1ccc(Nc2ccc(C(C)(C)CC(C)(C)C)cc2)cc1,outcome,[8],inactive
CC(C)(O)CCC(C)(C)O,outcome,[8],inactive
same,outcome,[9],inactive
same,outcome,[10],inactive
same,outcome,[2],inactive
same,outcome,[4],inactive
O[C@@H]1CO[C@H]2[C@@H]1OC[C@@H]2O,AC50,[8],43.1 µM (active)
same,outcome,[9],inactive
same,outcome,[10],inactive
same,outcome,[2],inactive
same,outcome,[4],inactive
same,outcome,[3],inactive
C=C(C)C(=O)OCCOCC,outcome,[8],inactive
CCCCNC(=O)NCCCC,outcome,[8],inactive
same,outcome,[9],inactive
same,outcome,[10],inactive
same,outcome,[2],inactive
same,outcome,[4],inactive
same,outcome,[3],inactive
CN1CC[C@H](c2c(O)cc(O)c3c(=O)cc(-c4ccccc4Cl)oc23)[C@H](O)C1,outcome,[1],inactive
same,outcome,[3],inactive
same,outcome,PGR (gene 5241) [11],inactive
same,AC50,PGR (gene 5241) [12],0.206 µM (active)
same,outcome,[13],inactive
same,outcome,PGR (gene 5241) [14],inactive
same,AC50,PGR (gene 5241) [15],0.565 µM (active)
same,outcome,[16],inactive
CCCOC(C)=O,outcome,[8],inactive
same,outcome,[9],inactive
same,outcome,[10],inactive
same,outcome,[2],inactive
same,outcome,[4],inactive
CCOc1ccccc1N,outcome,[1],inactive
same,outcome,[3],inactive
Cc1cccc(C)c1NC(=O)CN1CCCCCC1,outcome,[1],inactive
same,outcome,[4],inactive
same,outcome,[3],inactive
O=[N+]([O-])c1cc([N+](=O)[O-])c2ccc(S(=O)(=O)O)cc2c1O,outcome,[8],inactive
CN1CCC(=C2c3ccccc3CC(=O)c3sccc32)CC1,outcome,[1],inactive
same,outcome,[3],inactive
Cc1cc(O)c(Cl)cc1C,outcome,[8],inactive
same,outcome,[9],inactive
same,outcome,[10],inactive
same,outcome,[2],inactive
same,outcome,[4],inactive
NC(=O)C1(N2CCCCC2)CCN(CCCC(=O)c2ccc(F)cc2)CC1,AC50,[8],36.2 µM (active)
same,outcome,[9],inactive
same,outcome,[10],inactive
same,outcome,[2],inactive
CNS(=O)(=O)Cc1ccc2[nH]cc(CCN(C)C)c2c1,outcome,[8],inactive
same,outcome,[9],inactive
same,outcome,[10],inactive
same,outcome,[2],inactive
C[C@](N)(Cc1ccc(O)cc1)C(=O)O,outcome,[8],inactive
same,outcome,[9],inactive
same,outcome,[10],inactive
same,outcome,[2],inactive
same,outcome,[4],inactive
CC(COc1ccccc1)NN (centres undefined),outcome,[1],inactive
same,outcome,[3],inactive
CCCC(C)CO (centres undefined),outcome,[1],inactive
same,outcome,[3],inactive
O=C(O)CC/C=C\CC[C@@H]1[C@@H](N2CCCCC2)[C@@H](O)C[C@@H]1OCc1ccc(-c2ccccc2)cc1,outcome,[8],inactive
same,outcome,[9],inactive
CCCN(CCC)C(=O)C(CCC(=O)O)NC(=O)c1ccccc1 (centres undefined),outcome,[1],inactive
same,outcome,[4],inactive
same,outcome,[3],inactive
CC(C)CC(=O)N[C@H](C(=O)N[C@H](C(=O)N[C@@H](CC(C)C)[C@@H](O)CC(=O)N[C@@H](C)C(=O)N[C@@H](CC(C)C)[C@@H](O)CC(=O)O)C(C)C)C(C)C (Isovaleryl-VV[Sta]A[Sta]-OH),outcome,[1],inactive
same,outcome,[4],inactive
same,outcome,[3],inactive
CCN1CCN(C(=O)N[C@@H](C(=O)N[C@@H]2C(=O)N3C(C(=O)O)=C(CSc4nnnn4C)CS[C@H]23)c2ccc(O)cc2)C(=O)C1=O,outcome,[1],inactive
same,outcome,[3],inactive
CC(C)(C)NCC(O)COc1cccc2c1CCC(=O)N2 (centres undefined),outcome,[1],inactive
same,outcome,[3],inactive
CCN(CC)CCOC(=O)C(c1ccccc1)C1CCCCC1 (centres undefined),outcome,[1],inactive
same,outcome,[3],inactive
N[C@@H](CS)C(=O)O,outcome,[1],inactive
same,outcome,[4],inactive
same,outcome,[3],inactive
CCCOC(=O)c1ccc(N)cc1,outcome,[1],inactive
same,outcome,[3],inactive
COc1ccc2c(c1)C(=O)N(CCc1ccc(S(=O)(=O)NC(=O)NC3CCCCC3)cc1)C(=O)C2(C)C,outcome,[1],inactive
same,outcome,[3],inactive
COc1cc(Cl)ccc1Cl,outcome,[8],inactive
same,outcome,[9],inactive
CC(C)(CCC(=O)O)C(=O)O,outcome,[1],inactive
same,outcome,[4],inactive
same,outcome,[3],inactive

# Source: PubChem BioAssay (EPA / NIEHS)
